Test [1] in a line: qHTS assay to identify small molecule agonists of the peroxisome proliferator-activated receptor delta (PPARd) signaling pathway - cell viability counter screen (AID 743211). Also: nearly all actives have a fitted effect of over 55% in size. In short, it runs like this: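 Following 5 h plating at 37 C and 5% CO2, PPARd UAS-bla HEK293H cells took up test compounds for 17 h. Viability was quantified by luminescence 30 min after CellTiter-Glo addition at room temperature.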

Test [2] has as its target Peroxisome proliferator-activated receptor delta (Homo sapiens) (UniProt Q03181). Description: qHTS assay to identify small molecule agonists of the peroxisome proliferator-activated receptor delta (PPARd) signaling pathway (AID 743212; calls by dose curve). In short, it runs like this:
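Steps: seed PPARd-bla HEK293H cells; incubate 5 h, 37 C, 5% CO2; add compounds in DMSO; incubate, 37 C; add LiveBLAzer B/G FRET substrate; hold 2 h at room temperature; measure fluorescence.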

Test [3] in a line: qHTS assay to identify small molecule antagonists of the peroxisome proliferator-activated receptor delta (PPARd) signaling pathway - cell viability counter screen (AID 743213). Also: nearly all actives have a fitted effect of over 50% in size. In short, it runs like this: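 Luminescence from CellTiter-Glo, added after the bla read and incubated 30 min at room temperature, gives viability of HEK293H PPARd-bla cells exposed to compounds for 17 h at 37 C with 300 nM L165041.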

The target in test [4] is Peroxisome proliferator-activated receptor delta (Homo sapiens) (UniProt Q03181). Description: qHTS assay to identify small molecule antagonists of the peroxisome proliferator-activated receptor delta (PPARd) signaling pathway (AID 743215; active = well fitted inhibition curve with a large enough effect in the signal ratio in the repeat runs, not every such curve was filed as active; the % refers to the signal ratio;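 also: cells stimulated with agonist L165041 at 300 nM final during compound exposure; series mostly up to about 62 µM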). In a few lines:
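Cells: HEK293H with a UAS-driven beta-lactamase reporter responsive to PPARd. Compounds were co-added with L165041 (300 nM, final) and incubated 17 h at 37 C before a 2 h room-temperature FRET substrate step and fluorescence reading.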

Test [5] has as its target Bile acid receptor (Homo sapiens) (UniProt Q96RI1). Description: qHTS assay to identify small molecule antagonists of the farnesoid-X-receptor (FXR) signaling pathway (AID 743217; active = well fitted inhibition curve with a large enough effect in the signal ratio in the repeat runs, not every such curve was filed as active; the % refers to the signal ratio). In a few lines: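 Cells carrying a UAS-driven beta-lactamase reporter (GeneBLAzer FXR-UAS-bla HEK 293T) were plated and rested 5 h at 37 °C. Compounds in DMSO were added alongside chenodeoxycholic acid agonist at 50 uM final and left 16 h at 37 °C before FRET substrate readout.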

Test [6] in a line: qHTS assay to identify small molecule agonists of the farnesoid-X-receptor (FXR) signaling pathway - cell viability counter screen (AID 743218). Also: nearly all actives have a fitted effect of over 45% in size. In a few lines: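 Cells were seeded, left 5 h at 37 C and 5% CO2, then dosed with compound in DMSO for 16 h. After the beta-lactamase FRET read, CellTiter-Glo was added and luminescence measured 30 min later.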
The target of test [7] is Bile acid receptor (Homo sapiens) (UniProt Q96RI1). Description: qHTS assay to identify small molecule agonists of the farnesoid-X-receptor (FXR) signaling pathway (AID 743220; active = well fitted activation curve with a large enough effect in the signal ratio in the repeat runs, not every such curve was filed as active; the % refers to the signal ratio). In a few lines:
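FXR-UAS-bla HEK 293T cells carrying a UAS-driven beta-lactamase reporter were plated for 5 h at 37C/5% CO2, then exposed to DMSO-dissolved Tox21 10K compounds for 16 h at 37C. A LiveBLAzer B/G FRET substrate was loaded for 2 h at room temperature before fluorescence reading.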

Test [8] in a line: qHTS assay to identify small molecule antagonists of the farnesoid-X-receptor (FXR) signaling pathway - cell viability counter screen (AID 743221; active = well fitted cell-killing curve with a large enough effect in the repeat runs, not every such curve was filed as active; also: nearly all actives have a fitted effect of over 50% in size). In short, it runs like this: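 Compound effects on cell number were measured as CellTiter-Glo luminescence in HEK 293T cells expressing FXR-UAS-bla, after 16 h at 37 C with 50 uM CDCA (final).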
Test [9] deals with Vitamin D3 receptor (Homo sapiens) (UniProt P11473). Description: qHTS assay to identify small molecule agonists of the vitamin D receptor (VDR) signaling pathway (AID 743222; calls by dose curve). In short, it runs like this:
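Cells carrying a VDR-driven beta-lactamase reporter are seeded at 2,000 per well and rested 4 h. Compounds in DMSO are added for 16 h at 37C, and FRET substrate fluorescence is measured after 2 h at room temperature.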

The target is the same in test [10]. Description: qHTS assay to identify small molecule antagonists of the vitamin D receptor (VDR) signaling pathway (AID 743223; active = well fitted inhibition curve with a large enough effect in the signal ratio in the repeat runs, not every such curve was filed as active; the % refers to the signal ratio). In a few lines:
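Beta-lactamase activity in VDR-bla cells is measured by FRET substrate fluorescence (2 h, room temperature) after cells spend 16 h at 37C with test compound and 3 nM final 1alpha,25-dihydroxyvitamin D3.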

A short description of test [11]: qHTS assay to identify small molecule agonists of the vitamin D receptor (VDR) signaling pathway - cell viability counter screen (AID 743224). Also: series mostly up to about 63 µM; nearly all actives have a fitted effect of over 50% in size. In a few lines: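 Cells: VDR-bla, 2,000/well, settled 4 h. Treatment: compounds in DMSO, 16 h, 37C/5% CO2. Readout: CellTiter-Glo luminescence after 30 min RT.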
Test [12] can be described thus: qHTS assay to identify small molecule antagonists of the vitamin D receptor (VDR) signaling pathway - cell viability counter screen (AID 743225). Also: nearly all actives have a fitted effect of over 50% in size. In a few lines: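 In this counter screen, VDR-bla HEK 293T cells receive test compound plus 3 nM final calcitriol for 16 h at 37C. Room-temperature steps of 2 h with the beta-lactamase substrate, then 30 min with CellTiter-Glo, precede the luminescence read.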

The nature of test [13]: qHTS assay to identify small molecule agonists of the NFkB signaling pathway (AID 1159509; active = well fitted curve in the direction sought with a large enough effect in the signal ratio in the repeat runs, not every such curve was filed as active; the % refers to the signal ratio; also: series mostly up to about 61 µM). In a few lines:
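Beta-lactamase reporter assay run in quantitative high-throughput format on an NF-kB-responsive ME-180 line, with 5 hr compound treatment and a FRET-based blue/green fluorescence readout.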

Test [14] in a line: qHTS assay to identify small molecule agonists of the NFkB signaling pathway - cell viability counter screen (AID 1159515; calls by dose curve; also: nearly all actives have a fitted effect of over 55% in size; also: potency is read from the fitted curve at half-maximal effect). In a few lines:
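Cells are seeded (2,000 NFkB-bla ME-180 per well), rested overnight, and dosed with DMSO-dissolved compounds for 5 hr at 37 C. Viability is then read by CellTiter-Glo luminescence after 30 min at room temperature.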

Test [15] is described as follows: qHTS assay to identify small molecule agonists of the endoplasmic reticulum stress response signaling pathway (AID 1159516; active = well fitted activation curve with a large enough effect in the signal ratio in the repeat runs, not every such curve was filed as active; the % refers to the signal ratio). In a few lines:
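Cells are seeded at 1,500 per well and incubated overnight. Compounds in DMSO are added for 5 hr at 37 C, then beta-lactamase FRET substrate for 2 hr at room temperature, and fluorescence at 460 and 530 nm is measured.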

Test [16] can be described thus: qHTS assay to identify small molecule antagonists of the retinoid-related orphan receptor gamma (ROR-gamma) signaling pathway - cell viability counter screen (AID 1159520). Also: nearly all actives have a fitted effect of over 50% in size. In short, it runs like this: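 Cytotoxicity was read from cellular ATP (CellTiter-Glo luminescence) after 16 hr at 37 C with 1 uM doxycycline induction. The inducer was added 2 hr after compound transfer to Tet-on ROR gamma CHO cells.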

Test [17] has as its target Nuclear receptor ROR-gamma (Homo sapiens) (UniProt P51449). Description: qHTS assay to identify small molecule antagonists of the retinoid-related orphan receptor gamma (ROR-gamma) signaling pathway (AID 1159521). In a few lines:
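Screening format: cell-based luciferase reporter in CHO cells with doxycycline-inducible RORγ. Compound pre-exposure lasts 2 h, doxycycline is 1 uM final, induction runs 16 h at 37 C, and ONE-Glo luminescence is read.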

A short description of test [18]: qHTS assay to identify small molecule agonists of the AP-1 signaling pathway - cell viability counter screen (AID 1159525; calls by dose curve; also: nearly all actives have a fitted effect of over 55% in size). In short, it runs like this:
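Intracellular ATP by Cell Titer Glo luminescence (30 min, RT) in the same ME-180 AP-1-bla wells after the 5 h compound exposure at 37 °C. Normalised to tetra n-octyl ammonium bromide and DMSO controls.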

Test [19] in a line: qHTS assay to identify small molecule agonists of the AP-1 signaling pathway (AID 1159526; calls by dose curve).

Inconclusive results are not listed. A number with no mark means an inactive call. The source made the active and inactive calls. Unless noted, calls follow the shape of the dose curve; as a rule, active = well fitted curve in the direction sought with a large enough effect in the repeat runs; inconclusive = weak or mixed curves; inactive = no such curve, though single readings can be large; an effect the other way counts as inactive or inconclusive.

Experimental findings from PubChem BioAssay (Tox21) are described below.

Vitamin D3 receptor (Homo sapiens), sequence (P11473 whole entry, looked up): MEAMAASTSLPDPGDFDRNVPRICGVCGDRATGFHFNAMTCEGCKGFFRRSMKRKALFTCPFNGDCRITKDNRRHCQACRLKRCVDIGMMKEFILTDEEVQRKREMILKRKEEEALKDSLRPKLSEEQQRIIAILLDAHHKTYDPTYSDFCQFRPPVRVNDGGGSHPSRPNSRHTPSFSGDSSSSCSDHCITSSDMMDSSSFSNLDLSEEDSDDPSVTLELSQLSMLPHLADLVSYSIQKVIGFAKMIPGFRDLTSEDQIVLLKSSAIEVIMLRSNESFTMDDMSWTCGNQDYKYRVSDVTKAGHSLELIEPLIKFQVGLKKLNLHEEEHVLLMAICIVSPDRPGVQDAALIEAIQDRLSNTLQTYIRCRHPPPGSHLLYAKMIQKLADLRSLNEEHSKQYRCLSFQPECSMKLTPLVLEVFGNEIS
Peroxisome proliferator-activated receptor delta (Homo sapiens), sequence (Q03181 whole entry, looked up): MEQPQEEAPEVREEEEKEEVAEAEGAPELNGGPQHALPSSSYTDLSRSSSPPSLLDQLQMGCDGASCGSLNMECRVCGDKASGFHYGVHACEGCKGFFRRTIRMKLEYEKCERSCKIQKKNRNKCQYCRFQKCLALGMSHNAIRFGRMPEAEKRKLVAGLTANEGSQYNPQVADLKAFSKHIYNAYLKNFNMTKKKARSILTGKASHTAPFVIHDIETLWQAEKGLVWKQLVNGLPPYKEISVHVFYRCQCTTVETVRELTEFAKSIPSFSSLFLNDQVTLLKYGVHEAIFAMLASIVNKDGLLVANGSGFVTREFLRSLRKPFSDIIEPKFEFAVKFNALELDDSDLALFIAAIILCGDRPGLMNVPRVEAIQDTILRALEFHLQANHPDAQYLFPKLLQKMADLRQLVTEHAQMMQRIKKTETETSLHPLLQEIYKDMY
Bile acid receptor (Homo sapiens), sequence (Q96RI1 whole entry, looked up): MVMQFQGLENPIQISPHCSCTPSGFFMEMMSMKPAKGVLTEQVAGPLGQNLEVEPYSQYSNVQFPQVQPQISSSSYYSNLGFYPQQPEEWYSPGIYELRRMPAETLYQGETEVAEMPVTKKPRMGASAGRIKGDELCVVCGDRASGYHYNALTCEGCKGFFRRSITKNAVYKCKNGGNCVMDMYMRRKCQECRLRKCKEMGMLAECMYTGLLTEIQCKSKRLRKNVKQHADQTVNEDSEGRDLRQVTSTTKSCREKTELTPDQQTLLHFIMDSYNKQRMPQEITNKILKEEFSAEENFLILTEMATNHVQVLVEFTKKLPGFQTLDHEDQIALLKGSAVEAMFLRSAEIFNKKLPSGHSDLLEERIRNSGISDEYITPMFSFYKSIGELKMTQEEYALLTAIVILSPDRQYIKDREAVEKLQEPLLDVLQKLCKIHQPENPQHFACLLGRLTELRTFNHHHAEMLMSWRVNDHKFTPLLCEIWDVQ

Take `CCC(C)(C)C(=O)O`: the Potency entry in test [1], in [3], in test [4], in test [6], in [7] and in test [8] was “inactive” throughout. Also, the Potency entry in [11], in test [12], in test [14], in [15], in test [16] and in [17] was “inactive” each time. Also, in [18], the Potency result was “inactive”. The outcome in test [2], in test [5], in test [9], in test [10], in [13] and in test [19] was inactive.

With `CCCCCCCCCCCCCOS(=O)(=O)O`, in test [13], the outcome was inactive. Also, the Potency in test [14] is 54.9 µM (active). For the same molecule, the Potency result in test [15] and in [16] was “inactive” each time.

As to `CC[C@H]1OC(=O)[C@H](C)[C@@H](O[C@H]2C[C@@](C)(OC)[C@@H](O)[C@H](C)O2)[C@H](C)[C@@H](O[C@@H]2O[C@H](C)C[C@H](N(C)C)[C@H]2O)[C@](C)(O)C[C@@H](C)/C(=N\OCOCCOC)[C@H](C)[C@@H](O)[C@]1(C)O`, the Potency result in test [1], in test [3], in test [6], in [7], in test [11] and in test [14] was “inactive” throughout. The Potency entry in [15], in test [16], in [17] and in test [18] was “inactive” in each case. Further, the molecule was classed as inactive in test [2], in test [5], in [9], in test [10], in test [13] and in test [19].

Consider `CCOC(=O)Oc1ccc(CCNC(=O)[C@H](CCSC)NC(C)=O)cc1OC(=O)OCC`, for which the Potency result in test [1], in [3], in test [4], in [6], in [8] and in test [11] was “inactive” throughout. Besides, the Potency result in [12], in test [14], in [15], in [16], in test [17] and in [18] was “inactive” throughout. Moreover, the molecule was classed as inactive in [2], in [13] and in test [19].

On to `CC1=C2[C@@H]([C@H](C)CC[C@H]2/C=C(\C)C(=O)O)[C@H](O)C1`, for which the Potency entry in test [1], in test [3], in test [4], in test [6], in [8] and in test [11] was “inactive” each time. Further, the Potency result in test [12], in test [14], in test [15], in [16], in test [17] and in test [18] was “inactive” in each case. In addition, the molecule was classed as inactive in [2], in test [5], in test [13] and in [19].

In the case of `CC(CN(CCN(CC(C)OCCO)CC(C)OCCO)CC(C)OCCO)OCCO` (stereo unspecified), the Potency result in [1], in test [4], in test [6], in [11], in test [12] and in test [14] was “inactive” throughout. Also, the Potency entry in [15], in test [16], in test [17] and in [18] was “inactive” each time. Besides, the outcome in [2], in test [9], in [10], in [13] and in [19] was inactive.

As to `O=C1OC(=O)c2c(Br)c(Br)c(Br)c(Br)c21`, the Potency result in test [1], in [3], in test [6], in test [8], in test [11] and in [12] was “inactive” throughout. The Potency entry in test [14], in test [15], in test [16], in test [17] and in test [18] was “inactive” each time. The outcome in [2], in test [10], in test [13] and in test [19] was inactive.

As to `Nc1ccc(F)cc1`, the Potency result in test [1], in test [3], in [6], in test [8], in [11] and in test [12] was “inactive” in each case. For the same molecule, the Potency result in [14], in [15], in [16], in test [17] and in test [18] was “inactive” each time. Further, the outcome in [2], in test [9], in test [10], in test [13] and in [19] was inactive.

In the case of `Cc1c[nH]c2ccccc12`, the Potency entry in [1], in [3], in test [4], in test [6], in test [8] and in test [11] was “inactive” in each case. In addition, the Potency result in test [12], in test [14], in [15], in [16], in test [17] and in test [18] was “inactive” in each case. The outcome in [2], in test [13] and in test [19] was inactive.
